Each structure is given as a SMILES string. Inconclusive results are not listed. The source made the active and inactive calls. Calls follow the shape of the dose curve; as a rule, active = well fitted inhibition curve with a large enough effect; inconclusive = small, poorly fitted or top-dose-only effect; inactive = flat fitted curve, though single readings scatter.

Sequence of Phosphatidylinositol 5-phosphate 4-kinase type-2 alpha (Homo sapiens) (P48426 whole entry, looked up, canonical isoform): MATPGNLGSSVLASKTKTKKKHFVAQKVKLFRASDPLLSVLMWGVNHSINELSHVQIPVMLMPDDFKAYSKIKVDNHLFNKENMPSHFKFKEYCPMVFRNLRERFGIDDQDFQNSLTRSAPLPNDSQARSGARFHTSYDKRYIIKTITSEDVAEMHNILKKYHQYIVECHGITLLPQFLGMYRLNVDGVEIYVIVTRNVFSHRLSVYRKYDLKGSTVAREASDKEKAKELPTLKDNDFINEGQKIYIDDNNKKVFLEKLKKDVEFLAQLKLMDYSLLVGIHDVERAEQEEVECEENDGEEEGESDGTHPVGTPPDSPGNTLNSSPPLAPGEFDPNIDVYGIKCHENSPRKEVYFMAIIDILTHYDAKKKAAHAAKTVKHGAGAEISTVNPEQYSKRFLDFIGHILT

The assay has as its target Phosphatidylinositol 5-phosphate 4-kinase type-2 alpha (Homo sapiens) (UniProt P48426). As to the kind of experiment: qHTS for Inhibitors of PI5P4K: PI5P4K-alpha Confirmatory Assay for Probe SAR. The settings on record: Purified PI5P4Kalpha, ADP-Glo luminescence, 60 min; series mostly up to 76.9 µM. The source says: In addition to finding PI5P, we discovered the type II phosphatidylinositol 5-phosphate 4-kinase (PI5P4K) family (alpha, beta, gamma isoforms) that catalyze the conversion of PI5P to PI(4,5)P2. Alternatively, PI(4,5)P2 can also be synthesized through phosphatidylinositol-4-phosphate (PI4P) by the type I phosphatidylinositol 4-phosphate 5-kinases (PI4P5K). These PI5P4K enzymes therefore represent one way by which cells can regulate endogenous PI5P levels and play important roles in insulin signaling and in stress responses. […] A qHTS PI5P4Kalpha ADP-Glo assay was developed to identify specific modulators of human PI5P4K, phosphatidylinositol-5-phosphate 4-kinase (Type II PIPK). This assay was screened against the MLSMR containing ~400,000 small molecules (PubChem AID 652105). The same assay was used to validate subsequent Medicinal Chemistry efforts on the active compounds and its analogs. Inhibition of the enzyme activity (signal decrease) is the desired outcome for this assay. Davis et al., PLoS One. 2013; 8(1):e54127. NIH Chemical Genomics Center [NCGC] NIH Molecular Libraries Probe Centers Network [MLPCN] MLPCN Grant: MH096575 Assay Submitter (PI): Atsuo Sasaki, Beth Israel Deaconess Medical Center
Two microliter of PI5P4Kalpha/substrate buffer (columns 1-2, 5-48) was dispensed into Greiner white solid bottom 1536-well assay plates; column 3 received only PI5P4Kalpha buffer as no substrate control; column 4 receives only substrate buffer as no PI5P4Kalpha controls. Final assay buffer consists of 0.038 M HEPES pH 7.4, 0.28 mM EGTA, 0.1 % CHAPS, and 5% DMSO (final concentration). Compounds were then transferred via Kalypsys pin tool equipped with 1536-pin array. Following addition of compound, 1 uL of ATP (5 uM final concentration) was added to initiate the reaction. ATP was diluted in an assay buffer consisting of 0.02 M HEPES pH 7.4, 60 mM MgCl2, 15 uM ATP, and 0.1% CHAPS. The plates were then incubated at room temperature for 60 minutes. ADP-Glo reagent 1 was added and plates incubated for 45 minutes. ADP-Glo reagent 2 was added and the plates were incubated for 30 minutes. The plates were transferred to a ViewLux high-throughput CCD imager (PerkinElmer) wherein single end-point measurements of luminescence were acquired using a clear filter.
A general note: qHTS replaces the single test concentration by a dilution series.
Regarding `O=C1Nc2ccccc2/C1=C\c1cc(Br)c(O)c(Br)c1`, the Potency is 1220 nM (active).
Consider `Cc1cccc2c1NC(=O)/C2=C/c1cc(Cl)c(O)c(Cl)c1`, for which the Potency is 547 nM (active).
For `O=C1Nc2ccccc2/C1=C/c1cccc(C(=O)O)c1`, the Potency is 10900 nM (active).
The result for `O=C1Nc2ccccc2/C1=C\c1ccc(O)cc1` reads 24400 nM (active); that for `O=C1Nc2ccccc2/C1=C/c1ccc[nH]1`, “inactive”.
With `O=C1Nc2ccccc2/C1=C\c1ccc([N+](=O)[O-])cc1`, the Potency is 2740 nM (active).
Take `O=C1Nc2ccccc2/C1=C\c1ccc(O)c(F)c1`: the Potency was 2180 nM (active).
On to `COc1cc(/C=C2\C(=O)Nc3ccccc32)ccc1O`, for which the Potency was 19400 nM (active).
With `O=C1Nc2ccccc2/C1=C/c1cc(Cl)c(O)c(Cl)c1`, the Potency is 867 nM (active).
The result for `O=C1Nc2cccc(Cl)c2/C1=C\c1cc(Cl)c(O)c(Cl)c1` reads 3070 nM (active); that for `O=C1Nc2ccccc2/C1=C\c1cc(F)c(O)c(F)c1`, 487 nM (active); that for `O=C1Nc2ccccc2C12CC2c1cc(Cl)c(O)c(Cl)c1` (centres undefined), 10900 nM (active).
The result for `COc1cc(/C=C2/C(=O)Nc3ccccc32)cc(OC)c1O` reads 30700 nM (active); that for `COc1ccc(/C=C2/C(=O)Nc3ccccc32)cc1O`, 772 nM (active).

(Values after PubChem BioAssay AID743381 (National Center for Advancing Translational Sciences (NCATS), 2014).)
